Screening data: PubChem BioAssay, National Center for Advancing Translational Sciences (NCATS)
D3 ag: D3 dopamine receptor (human) agonism; D3R DiscoveRx beta-arrestin cells, luminescence, 90 min; max activation, %; 410,000 compounds, 0.58% hits; in the data active means max activation above about 30%; further: 0% is about no effect
Target sequence (P35462 whole entry, looked up): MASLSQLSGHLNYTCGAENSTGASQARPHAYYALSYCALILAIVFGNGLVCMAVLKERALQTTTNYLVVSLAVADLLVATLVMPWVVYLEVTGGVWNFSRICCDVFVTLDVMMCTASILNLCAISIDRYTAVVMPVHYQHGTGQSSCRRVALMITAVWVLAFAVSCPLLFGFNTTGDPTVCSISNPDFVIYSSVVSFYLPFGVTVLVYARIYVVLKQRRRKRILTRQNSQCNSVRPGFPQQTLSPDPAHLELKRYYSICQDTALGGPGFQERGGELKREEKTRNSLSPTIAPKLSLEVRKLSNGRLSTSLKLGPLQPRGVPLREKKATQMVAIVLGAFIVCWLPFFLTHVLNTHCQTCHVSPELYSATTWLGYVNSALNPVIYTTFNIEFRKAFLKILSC
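Agonist-mode cell screen: cells plated at 1500/well and incubated overnight at 37 °C, then exposed to library compounds for 90 min at 37 °C. Detection reagent was added for 30–60 min at room temperature, and luminescence was read.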
DRD3 antagonist: antagonists of human D3 dopamine receptor; P35462; 360,000 compounds, 2.5% hits; max response, negative = inhibition, %; D3R cells, DiscoveRx beta-arrestin luminescence, antagonist mode; active compounds read low; in the data active means max response below about -50%; inconclusive means no clear call, values can overlap the other calls; further: on the % scale 0 is the no-effect control and ±100 the full control effect
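Cells plated overnight at 1500 cells/well, then exposed to library compounds with dopamine controls for 90 minutes at 37 degrees C. DiscoveRx reagent added for 30–60 minutes at room temperature; luminescence read, quantitative HTS format.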
KB-3-1 tox: kills parental KB-3-1 adenocarcinoma cells; 400,000 compounds, 1.4% hits; AID 1347075; Potency, µM (series often up to 46.1 µM), hits mostly cytotoxic; KB-3-1 viability, CellTiter-Glo ATP luminescence, 72 h; further: potency means the concentration at half of the fitted maximal effect; on the % scale 0 is the no-effect control and ±100 the full control effect; nearly all actives have a fitted effect of over 60% in size
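72 h, 37 °C compound treatment of KB-3-1 parental cells; CellTiter-Glo added, 10 min, luminescence read. Data corrected against DMSO-only plates and normalized before curve fitting.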
MCF10A rereplic: induces DNA re-replication in MCF 10a normal breast cells. MCF 10A DNA re-replication, Hoechst nuclear intensity, 48 h. Potency, µM (titrated, usually from 46.1 µM), for inactives: at the top dose activity, positive = re-replication, hits mostly activators. 350,000 compounds, 2.9% hits; further: potency means the concentration at half of the fitted maximal effect; % of control where 0% means no effect; nearly all actives have a fitted effect of over 50% in size
KB-V1 cytotox: kills drug-selected multidrug resistant KB-V1 cells. KB-V1 MDR cells viability, CellTiter-Glo, 72 h. 400,000 compounds, 3.4% hits. Potency, µM (doses to about 46.1 µM), actives largely listed as cytotoxic; further: potency means the concentration at half of the fitted maximal effect; on the % scale 0 is the no-effect control and ±100 the full control effect; nearly all actives have a fitted effect of over 60% in size
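Readout: CellTiter-Glo luminescence, 10 min after addition. Cells: KB-V1 MDR subline, 72 h at 37 degrees C with compound. Analysis: corrected, normalized data fitted to concentration-effect curves.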
SW480 rereplic: inducers of DNA re-replication in SW480 colon cancer cells; SW480 DNA re-replication, Hoechst DNA content imaging, 48 h; Potency, µM (top dose mostly 46.1 µM), for inactives: top-dose re-replication activation, most hits filed as activators; 340,000 compounds, 1.8% hits; AID 624297; further: potency means the concentration at half of the fitted maximal effect; % of control where 0% means no effect; nearly all actives have a fitted effect of over 55% in size
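Cells (250 per well) received 23 nL compound or DMSO by pin tool and were kept 48 hr at 37 C, 5% CO2. Nuclei were then stained with Hoechst for 40 min and scanned for DNA content.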
* marks the source's active call; other numbers are inactive results; ! = a repeat was not active. Compounds with a hit are over-represented: about 8.9% of the library has one in this group of screens. Unless noted, the call rests on the fitted dose curve; in most records, active means well fitted curve in the direction sought with a large enough effect; inconclusive means small, poorly fitted or top-dose-only effect, or another doubt; inactive means no such curve, though single readings can be large; an effect the other way counts as inactive or inconclusive.

Screening O=C(Nc1cccn(Cc2c(Cl)cccc2Cl)c1=O)c1ccc(Cl)cc1Cl returned D3 ag 10, DRD3 antagonist -12, KB-3-1 tox 21µM*, MCF10A rereplic 15%, KB-V1 cytotox 16µM* and SW480 rereplic 24%.
Screening COC(=O)c1cc2sc(Cl)cc2n1CC(=O)Nc1ccc(OC)c(OC)c1OC returned D3 ag -15, DRD3 antagonist -5, KB-3-1 tox inactive, MCF10A rereplic 26µM*, KB-V1 cytotox inactive and SW480 rereplic 18%.
`Fc1ccc(CN2CCCCCCC2)c(F)c1` gave D3 ag -2, DRD3 antagonist -53*, KB-3-1 tox inactive, MCF10A rereplic -2%, KB-V1 cytotox inactive and SW480 rereplic -7%.
Screening Cc1cccc(CS(=O)(=O)c2ncc(Cl)c(C(=O)Nc3c(C)cccc3C)n2)c1 returned D3 ag -24, DRD3 antagonist -100*, KB-3-1 tox inconclusive, MCF10A rereplic inconclusive, KB-V1 cytotox inconclusive and SW480 rereplic inconclusive.
`O=C(Oc1c(-c2ccccc2)c(=O)n2c3c(cccc13)CC2)c1ccc(F)cc1` gave D3 ag 26, DRD3 antagonist 56, KB-3-1 tox inactive, MCF10A rereplic 26µM*, KB-V1 cytotox inactive and SW480 rereplic -6%.
`Cc1nc(Nc2ccc3c(c2)OCO3)c2oc3ccccc3c2n1` gave D3 ag -3, DRD3 antagonist -54*, KB-3-1 tox inactive, MCF10A rereplic 11%, KB-V1 cytotox inactive and SW480 rereplic 5%.
`COc1ccccc1N(CC(=O)NCCSc1ccccc1)S(=O)(=O)c1ccc(C)cc1` gave D3 ag 3, KB-3-1 tox inactive and KB-V1 cytotox inactive.
Screening CCN(CC)C(=O)c1cnn(-c2ccccc2)c1NC(=O)c1ccccc1F returned D3 ag -12, DRD3 antagonist -13, KB-3-1 tox inactive, MCF10A rereplic 9%, KB-V1 cytotox 4.6µM* and SW480 rereplic -2%.
For CCCCn1c(=NC(=O)C(C)(C)Oc2ccc(Cl)cc2)c(C(=O)OCC)cc2c(=O)n3ccccc3nc21 the results were D3 ag 7, KB-3-1 tox inactive and KB-V1 cytotox inactive.
Screening CC(=O)N1SC(N)=NC1c1ccccc1 (configuration not stated) returned D3 ag 2, DRD3 antagonist -4, KB-3-1 tox inactive, MCF10A rereplic -2%, KB-V1 cytotox inactive and SW480 rereplic -7%.
Cc1ccccc1NC(=O)c1ccc(Nc2c([N+](=O)[O-])cc([N+](=O)[O-])c3ccccc23)cc1 was read as D3 ag -10, DRD3 antagonist -71*, KB-3-1 tox inactive, MCF10A rereplic -3%, KB-V1 cytotox 16µM* and SW480 rereplic 6%.
For Cc1cccc(-c2nc(CSc3nncn4c3cc3sccc34)c(C)o2)c1 the results were D3 ag 2.
`Cc1ccc(CS(=O)(=O)Cc2ccc(C(=O)NCCc3ccc(Cl)cc3)o2)cc1` gave D3 ag -13, KB-3-1 tox inactive and KB-V1 cytotox inconclusive.
`COCCn1c(SCC(=O)N2CCCC2)nc2c(c1=O)SCC2` gave D3 ag 4, DRD3 antagonist 1, KB-3-1 tox inactive and KB-V1 cytotox inactive.
`CCCC(=O)NC(c1ccc(N(C)C)cc1)c1c(O)ccc2ccccc12` (configuration not stated) gave D3 ag 2, DRD3 antagonist 10, KB-3-1 tox inactive, MCF10A rereplic -1%, KB-V1 cytotox 15µM* and SW480 rereplic -2%.
O=C(CSC(=S)N1CCOCC1)Nc1nc(-c2ccccc2)c(-c2ccccc2)o1 was read as D3 ag 7, DRD3 antagonist -30, KB-3-1 tox inactive, MCF10A rereplic 15%, KB-V1 cytotox inactive and SW480 rereplic 10%.
COc1ccc(S(=O)(=O)Nc2cccc(-c3ccc(N4CCC(C)CC4)nn3)c2)c(OC)c1 was read as D3 ag 3, KB-3-1 tox inactive and KB-V1 cytotox inactive.
Screening Cc1cccc(OCC(=O)Nc2ccc3c(c2)nc(CN2CCCCC2)n3C)c1 returned D3 ag -14, DRD3 antagonist -92*, KB-3-1 tox inconclusive, MCF10A rereplic inconclusive, KB-V1 cytotox inactive and SW480 rereplic 20%.
COCCNC(=O)c1ccc2c(c1)NC(=O)C(CS(=O)(=O)Cc1ccc(F)cc1Cl)N2 (configuration not stated) was read as D3 ag -13.
`O=C(Nc1ccc2c(c1)CCC2)c1ccccc1` gave D3 ag -24, DRD3 antagonist -10, KB-3-1 tox inactive, MCF10A rereplic 13%, KB-V1 cytotox inconclusive and SW480 rereplic 0%.
For CCN1C(=O)[C@@H]2Cc3c([nH]c4ccccc34)C(c3ccc(OC)cc3)N2C1=S (some centres not stated) the results were D3 ag -6, DRD3 antagonist -23, KB-3-1 tox inconclusive, MCF10A rereplic 21µM*, KB-V1 cytotox inconclusive and SW480 rereplic inconclusive.
`C=C1CC2C3C=C(C)C4=CC(=O)CCC4(C)C3CCC2(C)[C@@]1(OC(C)=O)C(C)=O` (some centres not stated) gave MCF10A rereplic 10% and SW480 rereplic -8%.
`O=C(NC1CC1)c1cccc(Nc2ccc(-c3ccc4c(c3)OCCO4)nn2)c1` gave D3 ag 2, DRD3 antagonist 42, KB-3-1 tox inconclusive, MCF10A rereplic 2%, KB-V1 cytotox 16µM* and SW480 rereplic -10%.
`COc1ccc(CCNC(=O)CCN2C(=O)C(C)Oc3ccc(C)cc32)cc1OC` (configuration not stated) gave D3 ag 2, DRD3 antagonist 6, KB-3-1 tox inactive, MCF10A rereplic 0%, KB-V1 cytotox 8.2µM* and SW480 rereplic 0%.
`CNC(=S)N(CCc1c(C)[nH]c2ccc(C)cc12)Cc1ccco1` gave D3 ag 2, DRD3 antagonist 11, KB-3-1 tox inactive, MCF10A rereplic inconclusive, KB-V1 cytotox inactive and SW480 rereplic -6%.
`O=C(Nc1ccc(OCc2cc(=O)n3c4c(sc3n2)CCCC4)cc1)c1cccc(F)c1` gave D3 ag 5, KB-3-1 tox inactive and KB-V1 cytotox inconclusive.
NS(=O)(=O)c1cccc(NC(=O)c2cc(=O)c3ccccc3o2)c1 was read as D3 ag 6, DRD3 antagonist 14, KB-3-1 tox inactive, MCF10A rereplic -2%, KB-V1 cytotox inactive and SW480 rereplic -3%.
For O=C(Nc1ccccc1OCc1cc(=O)n2ccccc2n1)c1ccccc1F the results were D3 ag 6.
